PubChem BioAssay AID651568 (National Center for Advancing Translational Sciences (NCATS), 2012)
In all, about 1,200 compounds went through this assay and about 55 (5%) were called active. Inconclusive results (about 15%) are left out. Calls follow the shape of the dose curve; as a rule, active = well fitted inhibition curve with a large enough effect; inconclusive = small, poorly fitted or top-dose-only effect; inactive = no such curve, though single readings can be large or run the other way. Shown is part of a subset that was picked to be rich in actives. A call without a number means that no potency is given here.

Experiment: qHTS Assay to Find Inhibitors of Chronic Active B-Cell Receptor Signaling: Hit Validation in Renilla Reporter Assay; also: nearly all actives have a fitted effect of over 70% in size
Details: TMD8 IkB-Renilla luciferase reporter, NF-kB signaling; series mostly up to 57.5 µM
Excerpt: Diffuse large B-cell lymphoma (DLBCL) is the most common category of non-Hodgkin lymphoma, with ~20,000 new cases per year in the United States. DLBCL should be regarded as a collection of different neoplasms. Microarray gene expression analysis has defined two principal types of DLBCL, named for their similarity to normal B cell stages or activation states: a germinal center B-cell (GCB) type, and an activated B-cell (ABC) type. In ABC-DLBCL, a constitutive high-level activity of the NF-kappaB family of transcription factors has been observed (1) and NF-kappaB target genes are more highly expressed in ABC primary tumors than in GCB tumors. Functional studies have shown a constitutive high-level activity of the IkappaB (inhibitor of kappa-B) kinase (IKK) complex. […] Further analysis of DLBCL primary tumors for NF-kappaB target gene expression imply that although CARD11 is required for constitutive IKK activity in all ABC-DLBCL lines, mutations in CARD11 may be the root cause of IKK activation only in lines or tumors with such mutations. In other words, CARD11 mutations may explain NF-kappaB activation in only 10% of ABC-DLBCL cases. […] This process has been termed 'chronic active BCR signaling' (CABS). The goal of this screen is to find small-molecule inhibitors of the CABS pathway found in ABC-DLBCL lines using a cell-based assay that measures IkappaBalpa stability, which has already been extensively validated in the OCI-Ly3 line (PubChem AID:445; REF: 4). […] Hits from the primary screen were tested in this orthogonal secondary assay. NIH Molecular Libraries Probe Production Network [MLPCN] NIH Chemical Genomics Center [NCGC] MLPCN Grant: R03 DA031086 PI Name: Dr. R. Eric Davis
The IkB-Photinus/Renilla reporter assay differs from the primary assay in that the reporters are constitutively expressed, and based on luciferases that are different from the click beetle luciferases and each other. These differences should help to eliminate artifactual sources of activity specific to the primary assay. This assay uses the Dual-Glo substrate from Promega; extensively validated in a 96-well format, it could be converted to a smaller-well format. All lines needed for the IkB-Photinus/Renilla assay have already been prepared and extensively validated
Potency is read from the fitted curve at half-maximal effect.

Row | Structure (SMILES) | Potency
1 | COc1cc2c3cc1Oc1cc(ccc1O)C[C@@H]1c4c(cc(OC)c(O)c4Oc4ccc(cc4)C[C@H]3N(C)CC2)CCN1C | 23.9 µM (active)
2 | Cc1cc(C)c(C(=O)CN2CCOCC2)c(C)c1 | inactive
3 | CC[C@]12CC[C@H](O)CC1=CCC1C2CC[C@]2(C)C(=O)CCC12 (stereo partly specified) | inactive
4 | CCCCOCCCn1c(N)c(C(=O)OCCOC)c2nc3ccccc3nc21 | inactive
5 | CC(C)CCCn1c(O)c(/C=C2/C=CC=N2)c(=O)[nH]c1=O | inactive
6 | COc1ccc(C=C2C(=O)N(C)C(=O)N(C)C2=O)cc1COc1ccc(NC(C)=O)cc1 | inactive
7 | C#CCOc1cc(C2C3=C(COC3=O)Nc3cc4c(cc32)OCO4)ccc1OC (stereo unspecified) | inactive
8 | COc1cc2c(c(OC)c1OC)-c1ccc(O)c(=O)cc1C(NC(C)=O)CC2 (stereo unspecified) | inactive
9 | O=c1c2ccccc2[se]n1-c1ccccc1 | 15.1 µM (active)
10 | CCNC(=O)[C@H]1O[C@@H](n2cnc3c(N)ncnc32)[C@H](O)[C@@H]1O | inactive
11 | CN1C(=O)CN=C(c2ccc(Cl)cc2)c2cc(Cl)ccc21 | inactive
12 | CCc1ccccc1N1C(=O)/C(=C/c2ccc(N3CCN(C)CC3)o2)C(=O)NC1=S | inactive
13 | CCCC[C@@H](C)C[C@@H](C)C(=O)N(C)[C@@H](CC(C)C)C(=O)N[C@H](C(=O)N(C)[C@H](C(=O)N1C[C@@H](O)C[C@H]1C(=O)N1C(=O)C=C[C@@H]1C)C(C)C)C(C)OC(C)=O (stereo partly specified) | 26.9 µM (active)
14 | COc1ccc(-c2nn(CCC#N)cc2C(=O)Nc2ccc(C(C)=O)cc2)cc1[N+](=O)[O-] | inactive
15 | COc1ccc(C(=O)Oc2cccc3cccnc23)cc1S(=O)(=O)N1CCOCC1 | inactive
16 | COc1cc2c(c(OC)c1OC)-c1ccc(O)cc1[C@@H](NC(C)=O)CC2 | inactive
17 | O=C1C(=O)c2cccc3cccc1c23 | 26.9 µM (active)
18 | COc1cc(C2c3cc4c(cc3CC3COC(=O)C32)OCO4)cc(OC)c1OC (stereo unspecified) | inactive
19 | C/C(=N\N1CCCCC1)c1c(O)[nH]c(=O)[nH]c1=O | inactive
20 | C=CC[C@@H](CC/C=C/C=C/CC/C=C\[C@@H]1CSC([C@@H]2C[C@@H]2C)=N1)OC | 30.1 µM (active)
21 | COc1ccc(Cc2nccc3cc(OC)c(OC)cc23)cc1OC | inactive
